Source: PubChem (National Center for Advancing Translational Sciences (NCATS))
Pol kappa inh-1 – qHTS for Inhibitors of Polymerase Kappa | DNA polymerase kappa (Homo sapiens), Q9UBT6 | AID 588579, 2011 | 400,000 compounds, 0.53% hits | Potency, µM (titrated, usually from 107 µM), for inactives: at the highest dose activity, negative = inhibition, usual class: inhibitors | purified Pol kappa, fluorescent DNA synthesis assay, 10 min; note: % is set by controls: 0 for no effect and ±100 for the full control effect
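Fluorescent qHTS in 1536-well format: enzyme (10 nM) and compound sat 15 min at room temperature before 50 nM substrate (final) was added. Signal taken at 0 and 10 min; no-enzyme buffer wells were negative controls.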
Pol eta inh-1 – qHTS for Inhibitors of Polymerase Eta | DNA polymerase eta (Homo sapiens), Q9Y253 | recombinant Pol eta, fluorescent DNA replication assay | Potency, µM (series often up to 114 µM), inactives show at the top dose activity change, negative = inhibition, most hits filed as inhibitors | 390,000 compounds, 1.2% hits | AID 588591, 2011; note: % is set by controls: 0 for no effect and ±100 for the full control effect
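Fluorescent replication assay: 50 nM final substrate added after a 15 min room-temperature compound preincubation with 10 nM enzyme. Signal taken at 0 min and again at 10 min.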
POLB inh – qHTS Assay for Inhibitors of DNA Polymerase Beta | Pol beta primer extension/strand displacement, fluorescence kinetic | 340,000 compounds, 1.3% hits | Potency, µM (top dose mostly 114 µM), for inactives: top-dose activity change, negative = inhibition, usual class: inhibitors | AID 485314, 2010; note: % is set by controls: 0 for no effect and ±100 for the full control effect
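Homogeneous kinetic assay of primer extension and strand displacement by 10 nM Pol beta, preincubated 15 min at room temperature with compound before 50 nM substrate (final) was added. Read at 0 and 10 min; four-parameter Hill fit.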
Pol iota inh – qHTS for Inhibitors of Polymerase Iota | DNA polymerase iota (Homo sapiens), Q9UNA4 | Pol iota fluorescent replication assay, 10 min | Potency, µM (doses to about 115 µM), for inactives: at the top dose activity, negative = inhibition, hits mostly inhibitors | 390,000 compounds, 1% hits | AID 588590, 2011
Target sequence (Q9UNA4 whole entry, looked up): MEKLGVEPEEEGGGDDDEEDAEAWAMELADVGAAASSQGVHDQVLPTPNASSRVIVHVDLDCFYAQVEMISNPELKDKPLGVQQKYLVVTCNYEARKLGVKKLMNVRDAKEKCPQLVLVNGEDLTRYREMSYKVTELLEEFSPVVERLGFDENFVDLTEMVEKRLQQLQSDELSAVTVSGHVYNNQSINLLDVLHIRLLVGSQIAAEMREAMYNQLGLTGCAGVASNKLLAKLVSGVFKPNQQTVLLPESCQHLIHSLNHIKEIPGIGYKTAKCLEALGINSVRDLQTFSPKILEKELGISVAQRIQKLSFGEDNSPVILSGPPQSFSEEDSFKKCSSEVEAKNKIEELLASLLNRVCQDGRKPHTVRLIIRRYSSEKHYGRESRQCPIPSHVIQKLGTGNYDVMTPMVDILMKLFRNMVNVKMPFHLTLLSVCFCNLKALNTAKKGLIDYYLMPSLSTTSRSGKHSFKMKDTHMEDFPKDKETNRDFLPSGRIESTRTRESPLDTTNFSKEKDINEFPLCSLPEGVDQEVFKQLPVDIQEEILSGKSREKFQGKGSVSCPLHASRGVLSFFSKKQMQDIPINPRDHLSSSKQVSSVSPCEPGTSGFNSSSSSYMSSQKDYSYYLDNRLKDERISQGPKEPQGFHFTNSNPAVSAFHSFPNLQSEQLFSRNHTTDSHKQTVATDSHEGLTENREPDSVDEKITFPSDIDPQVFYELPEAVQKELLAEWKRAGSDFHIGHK
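Pol iota at 10 nM preincubated 15 min with compounds at room temperature; reaction started with fluorescent substrate, 50 nM final. Fluorescence read kinetically at 0 and 10 min; buffer-only wells as negative control.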
FEN1 inhibitor – qHTS Assay for the Inhibitors of Human Flap endonuclease 1 (FEN1); Potency, µM (highest dose often 114 µM), for inactives: top-dose activity change, negative = inhibition, usual class: inhibitors; 390,000 compounds, 0.35% hits; Recombinant FEN1 flap cleavage, fluorescence, 15 min; note: % is set by controls: 0 for no effect and ±100 for the full control effect; nearly all actives have a fitted effect of over 65% in size
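Reaction started by adding substrate (50 nM final) to 10 nM enzyme after 15 min room-temperature compound preincubation. Reads at 0 and 15 min, with data normalized and fitted to a four-parameter Hill equation.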
WRN helicase inh – qHTS for Inhibitors of WRN Helicase | Bifunctional 3'-5' exonuclease/ATP-dependent helicase WRN (Homo sapiens), Q14191 | WRN helicase unwinding, fluorescent forked duplex, kinetic | Potency, µM (titrated, usually from 114 µM), for inactives: at the highest dose activity change, negative = inhibition, hits mostly inhibitors | 360,000 compounds, 0.46% hits | AID 651768, 2012; note: % is set by controls: 0 for no effect and ±100 for the full control effect; nearly all actives have a fitted effect of over 55% in size
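Primary qHTS, 1536-well format. 20 nM WRN + compound, 15 min RT; start with 100 nM forked fluorophore/quencher duplex, 2 mM ATP (final); kinetic read ex 525/em 598 nm.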
Pol kappa inh-2 – qHTS for Inhibitors of Polymerase Kappa: Confirmatory Assay for Cherry-picked Compounds; 920 compounds, 76% hits; shares compounds with Pol eta inh-1; purified Pol-kappa, fluorescent strand-displacement substrate; Potency, µM, most hits filed as inhibitors; AID 720501, 2013
Pol eta inh-2 – qHTS for Inhibitors of Polymerase Eta: Confirmatory Assay for Cherry-picked Compounds. shares compounds with Pol eta inh-1. Pol eta primer extension, TAMRA/BHQ fluorescence, 10 min. Potency, µM, most hits filed as inhibitors. 2,600 compounds, 64% hits. AID 720502, 2013
* marks the source's active call; other numbers are inactive results; [ ] = remark or other dose. In the library only some 2.4% were active in any assay of this set; here they are far more common. Calls come from the whole dose curve; as a rule, active = well fitted curve in the direction sought with a large enough effect; inconclusive = small, poorly fitted or top-dose-only effect, or another doubt; inactive = no such curve, though single readings can be large; an effect the other way counts as inactive or inconclusive. Potency is the fitted concentration of half-maximal effect.

COc1cc(/C=C2/C(=O)NN(c3cccc(C)c3)C2=O)cc([N+](=O)[O-])c1O was read as Pol kappa inh-1 inconclusive, Pol eta inh-1 22.4µM*, POLB inh inconclusive, Pol iota inh inconclusive, FEN1 inhibitor -7.1%, WRN helicase inh -10.1%[11.6 µM] and Pol eta inh-2 inconclusive.
O=C(O)c1cccc(N2C(=O)c3cccc4cccc(c34)C2=O)c1 was read as Pol kappa inh-1 -6.1%, Pol eta inh-1 8.8%, POLB inh 5.2%, Pol iota inh 66.4%, FEN1 inhibitor -4.2% and WRN helicase inh -22.0%.
`Cn1c2ccccc2c2cc(/C=N/NC(=O)c3cc(O)cc(O)c3)ccc21` gave Pol kappa inh-1 inconclusive, Pol eta inh-1 22.4µM*, POLB inh 89.1µM*, Pol iota inh 28.2µM*, FEN1 inhibitor 39.8µM*, WRN helicase inh inconclusive, Pol kappa inh-2 47.4* and Pol eta inh-2 53.6*.
For Cc1ccnc2ccc3ccccc3c12 the results were Pol kappa inh-1 -29.3%, Pol iota inh inconclusive and FEN1 inhibitor inconclusive.
`COCCN(C(=O)COC(=O)Cc1coc2cc(C)ccc12)c1c(N)n(Cc2ccccc2)c(=O)[nH]c1=O` gave Pol kappa inh-1 inconclusive, Pol eta inh-1 20µM*, Pol iota inh 35.5µM*, FEN1 inhibitor -11.2%, WRN helicase inh inconclusive and Pol eta inh-2 60.1*.
Screening COc1c(Cl)cc(C(=O)NN)cc1Cl returned Pol kappa inh-1 -5.6%, Pol eta inh-1 0.2%, POLB inh -1.1%, Pol iota inh 55.1%, FEN1 inhibitor 1.4% and WRN helicase inh -26.2%.
Screening CCc1c(C)sc(NC(=O)CC#N)c1C#N returned Pol kappa inh-1 inconclusive, Pol eta inh-1 22.4µM*, POLB inh inconclusive, Pol iota inh 44.7µM*, FEN1 inhibitor inconclusive, WRN helicase inh inconclusive and Pol eta inh-2 inconclusive.
`CC(=O)COC(=O)C1CCN(S(=O)(=O)c2cc([N+](=O)[O-])ccc2Cl)CC1` gave Pol kappa inh-1 inconclusive, Pol eta inh-1 31.6µM*, POLB inh 28.2µM*, Pol iota inh inconclusive, FEN1 inhibitor -10.9%, WRN helicase inh 0.3%[11.6 µM] and Pol eta inh-2 inconclusive.
For CC(=O)NCc1ccc(C(=O)COC(=O)COc2ccccc2)s1 the results were Pol kappa inh-1 inconclusive, Pol eta inh-1 22.4µM*, Pol iota inh 44.7µM*, FEN1 inhibitor 4.7%, WRN helicase inh -18.3% and Pol eta inh-2 75.7*.
For O=C1NC(=Nc2ccccc2Cl)S/C1=C\c1cccc([N+](=O)[O-])c1O the results were Pol kappa inh-1 -30.7%, Pol eta inh-1 inconclusive, POLB inh inconclusive, Pol iota inh inconclusive, FEN1 inhibitor inconclusive, WRN helicase inh -21.5%[11.6 µM], Pol kappa inh-2 16.8* and Pol eta inh-2 inconclusive.
O=C(NCCc1csc(-c2cccnc2)n1)c1cccc(C(F)(F)F)c1 was read as Pol kappa inh-1 -6.8%[60.1 µM], Pol eta inh-1 -3.0%, POLB inh 25.4%, Pol iota inh -21.3% and FEN1 inhibitor -1.8%.
